Screen size: about 5,500 compounds; about 2,000 (36%) were called active. Not shown: some 18% with an inconclusive outcome. Cut-off read from the data, not from the text of the source: active = normalized growth mostly below about 0.91 (no sharp cut-off); inconclusive = no clear call, values can overlap the other calls; inactive = mostly above about 0.92. Some of the results follow.
Experiment: chemical genetic growth profiling, strain panel (AID 1159580);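 note: tested at 20 µM; growth read once vehicle control cultures reached saturation at 30 °C; 1 = growth at the plate median or of vehicle wells; lower values mean less growth of the strain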
Conditions: S. cerevisiae deletion strains, growth OD

Measured: normalized growth

C=CC[C@]1(O)CCC2C3CCC4=CC(=O)CCC4=C3C=C[C@@]21C (stereo not given in full)
active: locus YDR137W, strain rgp1, stronger effect = lower value 0.806 | locus YDR392W, strain spt3, stronger effect = lower value 0.551 | locus YER155C, strain BEM2 (second series), stronger effect = lower value 0.815 | locus YLR262C, strain YPT6 (second series), stronger effect = lower value 0.804 | locus YLR320W, strain mms22, stronger effect = lower value 0.838 | locus YNL071W, strain lat1, stronger effect = lower value 0.817
inactive: locus YAL021C, strain ccr4, stronger effect = lower value 0.989 | locus YAL026C, strain drs2, stronger effect = lower value 0.975 | locus YAL030W, strain snc1, stronger effect = lower value 0.994 | locus YBL061C, strain skt5, stronger effect = lower value 0.989 | locus YBR009C, strain hhf1, stronger effect = lower value 0.988 | locus YBR023C, strain chs3, stronger effect = lower value 0.986 | locus YBR171W, strain sec66, stronger effect = lower value 0.975 | locus YBR231C, strain swc5, stronger effect = lower value 0.988 | locus YBR279W, strain paf1, stronger effect = lower value 0.996 | locus YCL011C, strain gbp2, stronger effect = lower value 1.01 | locus YCL016C, strain dcc1, stronger effect = lower value 0.998 | locus YCL061C, strain MRC1, stronger effect = lower value 0.998 | locus YCL069W, strain vba3, stronger effect = lower value 0.999 | locus YCR088W, strain abp1, stronger effect = lower value 0.987 | locus YDL005C, strain med2, stronger effect = lower value 0.996 | locus YDL040C, strain nat1, stronger effect = lower value 0.991 | locus YDR001C, strain nth1, stronger effect = lower value 0.995 | locus YDR069C, strain doa4, stronger effect = lower value 0.996 | locus YDR159W, strain sac3, stronger effect = lower value 0.997 | locus YDR195W, strain ref2 1.05 | locus YDR297W, strain sur2, stronger effect = lower value 0.985 | locus YDR334W, strain swr1, stronger effect = lower value 0.997 | locus YDR335W, strain msn5, stronger effect = lower value 1.01 | locus YEL003W, strain gim4, stronger effect = lower value 0.992 | locus YEL037C, strain rad23, stronger effect = lower value 0.995 | locus YEL061C, strain CIN8 (second series), stronger effect = lower value 0.993 | locus YER015W, strain faa2, stronger effect = lower value 0.997 | locus YER016W, strain bim1, stronger effect = lower value 0.996 | locus YER111C, strain swi4, stronger effect = lower value 0.998 | locus YFR010W, strain ubp6, stronger effect = lower value 1.01 | locus YGL167C, strain pmr1, stronger effect = lower value 0.992 | locus YGL173C, strain kem1, stronger effect = lower value 0.99 | locus YGL227W, strain vid30, stronger effect = lower value 0.995 | locus YGL240W, strain doc1, stronger effect = lower value 0.989 | locus YGL253W, strain hxk2, stronger effect = lower value 0.985 | locus YHR013C, strain ard1, stronger effect = lower value 0.935 | locus YHR027C, strain rpn1, stronger effect = lower value 0.996 | locus YHR030C, strain SLT2, stronger effect = lower value 0.992 | locus YHR079C, strain IRE1, stronger effect = lower value 1 | locus YHR142W, strain chs7, stronger effect = lower value 0.944 | locus YJL092W, strain hpr5, stronger effect = lower value 0.984 | locus YJL095W, strain BCK1 (second series), stronger effect = lower value 1 | locus YJL095W, strain BCK1, stronger effect = lower value 0.909 | locus YJL115W, strain asf1, stronger effect = lower value 0.991 | locus YJL129C, strain trk1, stronger effect = lower value 0.91 | locus YJL154C, strain vps35, stronger effect = lower value 0.995 | locus YJL164C, strain tpk1, stronger effect = lower value 1 | locus YJL166W, strain qcr8, stronger effect = lower value 0.982 | locus YJL187C, strain SWE1, stronger effect = lower value 0.993 | locus YJR066W, strain TOR1, stronger effect = lower value 0.946 | locus YKL160W, strain elf1, stronger effect = lower value 0.984 | locus YKR026C, strain gcn3, stronger effect = lower value 0.977 | locus YKR091W, strain srl3, stronger effect = lower value 0.996 | locus YLL001W, strain dnm1, stronger effect = lower value 1 | locus YLL026W, stronger effect = lower value 0.995 | locus YLL041C, strain sdh2, stronger effect = lower value 0.991 | locus YLR027C, strain aat2, stronger effect = lower value 1 | locus YLR113W, strain HOG1, stronger effect = lower value 0.884 | locus YLR221C, strain rsa3, stronger effect = lower value 0.986 | locus YLR258W, strain gsy2, stronger effect = lower value 0.991 | locus YLR342W, strain FKS1, stronger effect = lower value 0.969 | locus YLR357W, strain rsc2, stronger effect = lower value 0.999 | locus YLR370C, strain arc18, stronger effect = lower value 0.982 | locus YLR384C, strain iki3, stronger effect = lower value 1 | locus YML120C, strain ndi1, stronger effect = lower value 0.98 | locus YMR058W, strain fet3, stronger effect = lower value 0.993 | locus YMR125W, strain sto1, stronger effect = lower value 1 | locus YMR129W, stronger effect = lower value 0.993 | locus YMR205C, strain PFK2, stronger effect = lower value 0.895 | locus YMR231W, strain pep5, stronger effect = lower value 0.995 | locus YNL183C, strain NPR1, stronger effect = lower value 0.93 | locus YNL209W, strain ssb2, stronger effect = lower value 1 | locus YNL248C, strain rpa49, stronger effect = lower value 1.01 | locus YNL322C, strain KRE1 (second series), stronger effect = lower value 0.999 | locus YNR049C, strain mso1, stronger effect = lower value 0.997 | locus YOR001W, strain rrp6, stronger effect = lower value 0.99 | locus YOR070C, strain gyp1, stronger effect = lower value 0.982 | locus YOR080W, strain dia2, stronger effect = lower value 0.998 | locus YOR083W, strain WHI5, stronger effect = lower value 0.994 | locus YOR106W, strain vam3, stronger effect = lower value 1.01 | locus YOR231W, strain MKK1, stronger effect = lower value 0.985 | locus YOR265W, strain rbl2, stronger effect = lower value 0.998 | locus YOR270C, strain vph1, stronger effect = lower value 0.872 | locus YOR290C, strain snf2, stronger effect = lower value 0.953 | locus YPL051W, strain arl3, stronger effect = lower value 0.988 | locus YPL078C, strain atp4, stronger effect = lower value 1.02 | locus YPL106C, strain sse1, stronger effect = lower value 1.04 | locus YPL240C, strain hsp82, stronger effect = lower value 0.991 | locus YPL256C, strain CLN2, stronger effect = lower value 0.993

Source: PubChem BioAssay AID1159580 (chemical genetic matrix, 2015)
